# Source: PubChem
# Shown are actives, neighbours in structure and some others; about 3.1% of the full set was active somewhere.
# TRb-SRC2 inh: TRbeta-SRC2 interaction inhibition. Potency, µM (highest dose often 106 µM), for inactives: at the highest dose activity change, negative = inhibition, most hits filed as inhibitors. 0.065% of 280,000 active. TRbeta-SRC2 peptide binding, fluorescence polarization; receptor liganded with 1 µM T3. P10828;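 also: plate controls were bound peptide for no effect and peptide without receptor for full effect; nearly all actives have a fitted effect of over 50% in size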
#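 Polarization signal, normalized between peptide-alone and full complex controls, measured compound effects on T3-liganded human TRb LBD (0.6 uM) binding 20 nM Texas Red SRC2 peptide after 5 hr.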
# Tau fibril FP: inhibitors of human tau fibril formation | P10636 | K18 P301L tau heparin fibrillization, Alexa594 FP, 6 h | Potency, µM (titrated, usually from 57.7 µM), for inactives: top-dose activity, negative = inhibition, most hits filed as inhibitors | 0.39% of 280,000 active; also: nearly all actives have a fitted effect of over 55% in size
# Target sequence (P10636 561-689 P618L limits assumed): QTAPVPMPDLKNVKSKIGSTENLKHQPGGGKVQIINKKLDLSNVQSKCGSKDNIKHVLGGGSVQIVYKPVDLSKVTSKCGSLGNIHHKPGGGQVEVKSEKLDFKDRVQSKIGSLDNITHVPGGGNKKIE
#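 Human K18 P301L fragment (15 uM unlabeled plus 0.24 uM Alexa 594-labeled) in 100 mM sodium acetate pH 7 with compound, aggregation induced by 20 uM heparin for 6 hr at 37 C. ThT (30 uM) added for 1 hr, then Alexa 594 FP read.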
# Tau fibril ThT: blocks human tau fibril formation measured by thioflavin T | P10636 | recombinant tau K18 P301L, heparin-induced fibrillization, ThT fluorescence | Potency, µM (top dose mostly 57.4 µM), inactives show at the top dose activity, negative = inhibition, usual class: inhibitors | 2.1% of 270,000 active | AID 1460; also: nearly all actives have a fitted effect of over 55% in size
#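 Recombinant human tau K18 fragment […] carrying P301L, 15 uM unlabeled plus 0.24 uM Alexa 594-labeled, was fibrillized with 20 uM heparin in 100 mM sodium acetate pH 7 for 6 hr at 37 C; 30 uM ThT fluorescence read after 1 hr.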
# GoLoco inh red: blocks human Gai1 binding to RGS12 GoLoco peptide, red readout | AID 880 | P63096 | Potency, µM (titrated, usually from 61.6 µM), inactives show at the highest dose activity, negative = inhibition, hits mostly inhibitors | Gai1:RGS12 GoLoco peptide FP, rhodamine, 10 min | 0.44% of 230,000 active; active = well fitted inhibition curve with a large enough effect, not every such curve was filed as active; inactive = no such curve, though single readings can be large or run the other way; also: nearly all actives have a fitted effect of over 30% in size
# Target sequence (P63096 whole entry, looked up): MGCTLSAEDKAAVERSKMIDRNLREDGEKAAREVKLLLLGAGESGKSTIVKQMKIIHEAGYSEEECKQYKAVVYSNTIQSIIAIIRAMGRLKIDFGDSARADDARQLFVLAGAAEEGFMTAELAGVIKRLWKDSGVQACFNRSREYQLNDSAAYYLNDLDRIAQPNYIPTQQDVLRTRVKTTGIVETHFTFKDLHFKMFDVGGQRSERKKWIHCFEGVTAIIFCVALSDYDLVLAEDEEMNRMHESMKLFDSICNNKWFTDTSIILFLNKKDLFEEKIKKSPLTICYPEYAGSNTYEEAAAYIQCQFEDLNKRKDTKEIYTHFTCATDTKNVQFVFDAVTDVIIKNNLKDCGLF
# Tau fluor cs: counter-screen for tau fibril formation inhibitors | tau K18 P301L Alexa594 fluorescence, heparin fibrillization | Potency, µM (series often up to 57.7 µM), for inactives: top-dose activity change, negative = decrease | 0.93% of 280,000 active; also: nearly all actives have a fitted effect of over 55% in size
#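 Human tau K18 P301L (15 uM unlabeled, 0.24 uM Alexa 594-labeled) in 100 mM sodium acetate pH 7 with 20 uM heparin, 6 hr at 37 C. ThT 30 uM added, 1 hr ambient; Alexa 594 FP and total fluorescence read at 555/632 nm.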
# TexasRed fluor: Texas Red fluorescence interference in TRb-SRC2 counter-screen | 0.29% of 280,000 active | Potency, µM (doses to about 106 µM), without a hit: at the highest dose fluorescence change, negative = quenching | TRb/SRC2 Texas Red total fluorescence interference | AID 1479; active = well fitted curve in either direction with a large enough effect; inconclusive = small, poorly fitted or top-dose-only effect
#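 Human TRb ligand-binding domain at 0.6 uM with 20 nM Texas Red SRC2 peptide in Tris buffer containing 1 uM T3 and 5% DMSO, incubated with compound 5 h at ambient temperature. Total fluorescence (555/632 nm) calculated as parallel + 2 × perpendicular.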
# * hit, by the source's call; ? = inconclusive; . = no result shown; [ ] = another dose, or the depositor's remark. Unless noted, calls follow the shape of the dose curve; as a rule, active = well fitted curve in the direction sought with a large enough effect; inconclusive = small, poorly fitted or top-dose-only effect, or another doubt; inactive = no such curve, though single readings can be large; an effect the other way counts as inactive or inconclusive. Unless noted, % is scaled to controls: 0 for no effect and ±100 for the full control effect; potency is read from the fitted curve at half-maximal effect.
SMILES,TRb-SRC2 inh,Tau fibril FP,Tau fibril ThT,GoLoco inh red,Tau fluor cs,TexasRed fluor
COc1cccc(C(=O)NNC(=O)C2CC(C)=C(C)CC2C(=O)O)c1 (centres undefined),-0.4%,1.8%,0.4%,6.2%,1.8%,-2.1%
COC(=O)/C(=C\C(=O)c1ccc([N+](=O)[O-])cc1)Nc1ccc(OC)cc1,2.1%,?,3.16µM*,8.4%,?,-1.3%
CNCc1ccccc1Sc1ccc(O)c(O)c1,-6.8%,8.91µM*,3.98µM*,-8.4%,?,-5.0%
N#C/C(=C\c1ccc(-c2ccccc2[N+](=O)[O-])o1)C(=O)N1CCOCC1,-0.1%,-0.3%,-16.2%,3.9%,-7.1%,-3.4%
Cc1ccc(S(=O)(=O)Nc2ccc(N3CCOCC3)nc2)cc1,3.4%,9.9%,-4.1%,-67.5%,-11.2%,0.8%
O=C(Nc1cccc(-c2csc(Nc3ccc(Cl)cc3)n2)c1)c1ccccc1,2.3%,-11.9%,14.1µM*,11.7%,14.1µM*[quencher],-1.6%
CCOC(=O)Cc1ccc(NC(=O)N2CCC(CN3CCCCCC3)CC2)cc1,1.9%,-11.4%,-16.7%,.,-7.4%,-13.5%
CN(C)c1ccc(CNc2ccc3c(c2)ncn3C)cc1,-0.2%,-0.3%,?,-1.5%,15.8µM*[quencher],-8.3%
CC1=CC(c2ccc(Cl)cc2)n2nc(NS(=O)(=O)c3ccc(C)cc3)nc2N1 (centres undefined),-3.3%,-0.6%,?,2.1%,-12.3%,-0.2%
CNc1ccc(Br)cc(C(=O)/C=C/c2ccc(Cl)cc2Cl)c1=O,0.5%,?,10µM*,71.8%,?,-5.5%
CCN1CCN(c2cc(C)c3cc(NC(=O)/C=C/c4ccc(OCCC(C)C)cc4)ccc3n2)CC1,6.7%,5.1%,7.08µM*,.,?,-0.4%
O=C(NCC(c1ccc2c(c1)OCO2)N1CCN(c2ccccc2)CC1)c1ccccc1F (centres undefined),5.1%,9.1%,-15.3%,.,-15.6%,-1.7%
O=C(Nc1cc(Cl)cc(Cl)c1)c1ccc(F)c(S(=O)(=O)N2CCCC2)c1,9.1%,14.1µM*,-4.6%,.,?,-2.5%
Oc1ccc(Br)cc1-c1nc2cnccn2c1NC1CCCCC1,-4.5%,?,?,-9.2%,14.1µM*[quencher],1.7%
CCOc1ccc(NS(=O)(=O)c2ccc3[nH]cc(C(=O)NCC4CCCO4)c(=O)c3c2)cc1 (centres undefined),-3.0%,?,?,-14.9%,?,-4.0%
CCN1/C(=C\C=C2\C(=O)N(C)C(=S)N2C)Sc2ccccc21,?,-14.2%,2µM*,268.5%,0.7%,21.5%
COC(=O)c1c(-c2cccs2)csc1NC(=O)c1cc(OC)c(OC)c(OC)c1,2.4%,?,11.2µM*,.,-20.2%,-15.2%
Cc1cc(C)n(-c2nnc(NCc3ccc(Cl)cc3)nn2)n1,1.7%,7.0%,?,-0.3%,-15.8%,-1.9%
N/C(CCN1CCOCC1)=N/O,3.6%,-3.6%,-4.5%,7.3%,-1.0%,-4.4%
COC(=O)C1=C(C(=O)OC)C(c2ccccc2O)c2sc(=O)[nH]c2S1 (centres undefined),-0.2%,3.1%,25.1µM*,1.3%,-20.2%,-1.1%
CCn1c(SCC(=O)NNC(=O)c2ccc(OC)cc2)nnc1-c1ccco1,-7.6%,0.2%[2.34 µM],5.62µM*,15.5%,-45.3%,-3.3%
CCOc1ccccc1NC(=O)COC(=O)Cc1ccc(-c2ccccc2)cc1,?,3.7%,4.9%,2.5%,5.7%,31.6µM*[quencher]
COc1ccc(C2=Nc3cccc4cccc(c34)N2)cc1,-1.2%,-1.1%,2.9%,-21.3%,1.9%,1.3%
O=C(N/N=C/c1ccccc1)c1ccc(OCc2ccccc2)cc1,8.6%,-11.1%,-20.1%,1.7%,-10.5%,-2.2%
CCOc1ccc(NC(=O)CNC(=O)COc2ccccc2)cc1,2.7%,-2.3%,-13.0%,.,-7.4%,2.6%
SMILES,TRb-SRC2 inh,Tau fibril FP,Tau fibril ThT,GoLoco inh red,Tau fluor cs,TexasRed fluor
COc1ccc(OC)c(NC(=S)NCc2cccs2)c1,-1.4%,4.4%,2.2%,9.0%,1.6%,1.7%
CC(O)CNc1nc2sc3c(c2c(=O)n1Cc1ccco1)CCCCC3 (centres undefined),-2.6%,?,?,11.4%,?,-8.2%
COC(=O)c1ccc(C2C=C(c3ccc(Cl)cc3)Nc3nc4ccccc4n32)cc1 (centres undefined),-26.6%,2.1%,?,.,-8.1%,0.141µM*[quencher]
Nc1ccc2oc(-c3ccccc3Cl)cc(=O)c2c1O,7.3%,?,?,-3.6%[88.7 µM],?,-0.1%
COc1cccc(C(=O)/C(C#N)=N/Nc2cccc(-c3ccnc(C)n3)c2)c1,-1.4%,-2.4%,5.01µM*,-1.4%,?,-11.1%
O=C(NCc1ccco1)C(=O)NCC1OCCN1C(=O)c1ccc(Cl)cc1 (centres undefined),-9.5%,.,.,-7.6%,.,-4.0%
CCOC(=O)c1cnc2ccc(C(=O)OC)cc2c1Nc1cccc(C(=O)O)c1,4.0%,-5.2%,-6.8%,1.3%,-7.7%,-2.2%
Cn1cccc1/C=C1\SC(=S)N(Nc2ccccc2)C1=O,-1.5%,3.7%,3.55µM*,15.3%,?,-4.2%
COc1cccc(Nc2nc(-c3cccc(N4C(=O)c5ccccc5C4=O)c3)cs2)c1,3.4%,?,?,1.8%,7.94µM*[quencher],-0.1%
CCOC(=O)c1c(CSc2ccc(C)cc2)n(C)c2cc(Br)c(O)c(CN(C)C)c12,1.0%,10.7%,?,-5.8%,-24.4%,-3.3%
Cn1cccc1/C=C1\SC(=O)N(c2ccccc2)C1=O,-4.0%,7.2%,5.7%,59.2%,3.7%,-1.3%
Cc1ccc(S(=O)(=O)NN2C(=O)/C(=C/c3cccs3)SC2=S)cc1,0.4%,4.5%,.,-1.5%,-3.8%,-3.1%
CCCCn1cc(S(=O)(=O)c2ccc(CC)cc2)c(=O)c2cc(F)c(N3CCCC(C)C3)cc21 (centres undefined),-26.9%,-5.6%,-8.7%,.,0.6%,89.1µM*[quencher]
COc1ccc(N=Nc2c(C)[nH][nH]c2=O)cc1,-8.5%,1.6%,8.91µM*,-17.4%,-11.6%,-5.7%
Cn1nc(-c2ccc(Cl)cc2)nc2c(=O)n(C)c(=O)nc1-2,?,?,8.91µM*,-8.3%,-16.5%,-6.1%
COc1cc(C)ccc1OCCSc1nc2ccc(NC(C)=O)cc2s1,1.9%,25.1µM*,-5.0%,.,?,-21.5%
CSc1cccc(NC(=S)NN(C)C)c1,-10.2%,-12.6%,-15.2%,5.4%,-12.7%,-1.4%
CNC(=S)N=Nc1c(O)[nH]c2ccc(C(C)C)cc12,2.0%,-3.5%,15.8µM*,.,?,-4.4%
O=C1c2ccccc2C(=O)c2c1cccc2N1CCCC1,7.2%,?,14.1µM*,78.3%,?,0.3%
